Data from PubChem BioAssay AID1508636 (National Center for Advancing Translational Sciences (NCATS), 2021).
Results filed as inconclusive are left out. Values without a mark were called inactive. Activity calls are given as the source filed them. Calls follow the shape of the dose curve; as a rule, active = well fitted inhibition curve with a large enough effect; inconclusive = small, poorly fitted or top-dose-only effect; inactive = flat fitted curve, though single readings scatter.

biological target: ATP-dependent translocase ABCB1 (Homo sapiens) (UniProt P08183); assay: qHTS for characterization and localization of zebrafish homologs of the human ABCB1 multidrug transporter: P-gp overexpressing MDR-19 cells; settings: MDR-19 cells overexpressing P-gp, CellTiter-Glo luminescence viability, 72 h; series mostly up to 46.1 µM; activity change, negative = inhibition: at the top concentration
Sequence (P08183 whole entry, looked up): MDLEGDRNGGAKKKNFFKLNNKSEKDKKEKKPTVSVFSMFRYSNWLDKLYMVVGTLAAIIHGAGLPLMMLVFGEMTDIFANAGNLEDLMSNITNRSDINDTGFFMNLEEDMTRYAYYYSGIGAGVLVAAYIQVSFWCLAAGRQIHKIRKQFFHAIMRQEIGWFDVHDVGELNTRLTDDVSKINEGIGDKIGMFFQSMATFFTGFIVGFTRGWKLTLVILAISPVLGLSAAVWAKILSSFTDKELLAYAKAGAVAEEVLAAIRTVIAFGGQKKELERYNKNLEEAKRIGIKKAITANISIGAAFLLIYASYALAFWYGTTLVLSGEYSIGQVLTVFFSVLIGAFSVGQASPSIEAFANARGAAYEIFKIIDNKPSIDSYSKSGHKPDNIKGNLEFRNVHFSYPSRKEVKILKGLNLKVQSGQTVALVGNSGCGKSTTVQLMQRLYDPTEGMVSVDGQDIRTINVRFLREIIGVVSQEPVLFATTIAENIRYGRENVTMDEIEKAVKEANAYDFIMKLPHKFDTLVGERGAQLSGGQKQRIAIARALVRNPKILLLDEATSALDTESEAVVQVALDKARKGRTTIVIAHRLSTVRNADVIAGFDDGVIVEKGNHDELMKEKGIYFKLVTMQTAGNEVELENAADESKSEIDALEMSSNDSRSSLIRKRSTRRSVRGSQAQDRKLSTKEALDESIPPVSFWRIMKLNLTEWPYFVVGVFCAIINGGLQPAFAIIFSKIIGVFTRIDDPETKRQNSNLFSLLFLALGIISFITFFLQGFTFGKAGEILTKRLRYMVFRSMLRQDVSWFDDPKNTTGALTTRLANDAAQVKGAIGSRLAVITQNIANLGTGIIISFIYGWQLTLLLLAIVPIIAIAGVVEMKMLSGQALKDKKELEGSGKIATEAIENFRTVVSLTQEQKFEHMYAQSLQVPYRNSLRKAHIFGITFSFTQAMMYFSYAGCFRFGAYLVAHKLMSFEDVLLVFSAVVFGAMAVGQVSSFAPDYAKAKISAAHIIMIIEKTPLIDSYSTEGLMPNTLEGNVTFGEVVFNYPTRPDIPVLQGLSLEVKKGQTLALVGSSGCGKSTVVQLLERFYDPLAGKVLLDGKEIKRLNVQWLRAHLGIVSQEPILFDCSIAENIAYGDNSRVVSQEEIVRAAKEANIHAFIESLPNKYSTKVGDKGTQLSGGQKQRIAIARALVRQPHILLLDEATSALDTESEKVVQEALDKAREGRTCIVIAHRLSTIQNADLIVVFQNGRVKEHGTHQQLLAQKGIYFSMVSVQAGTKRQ
Method in brief: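 About 90 known P-gp substrates were titrated onto four cell lines: vector control, MDR-19 (human P-gp) and zebrafish Abcb4 or Abcb5 transfectants. After 72 h, ATP luminescence (CellTiter-Glo) gave curves; cytotoxic required AC50 < 10 uM, >50% response and inhibitory curve class.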

| Compound | activity change, negative = inhibition | Potency |
| --- | --- | --- |
| CCN(CC)Cc1ccc(C(=O)N(CCc2ccccc2OC)[C@@H]2CCNC2)cc1 | 0.0961% |  |
| C#Cc1cccc(Nc2ncnc3cc(OC)c(OCCCCCCC(=O)NO)cc23)c1 |  | 14.8 µM (active) |
| Cc1ccc(C(=O)N(CCCN)[C@@H](c2oc3cc(Cl)ccc3c(=O)c2Cc2ccccc2)C(C)C)cc1 |  | 13.2 µM (active) |
| O=C(NC1CC1)c1cccc(-c2ccc3c(NC(=O)C4CC4)n[nH]c3c2)c1 | -21.2% |  |
| C=C1CO[C@@]2(O[C@H]3CC4C5CC=C6C[C@@H](O)C[C@@H](O[C@@H]7OC[C@H](O)[C@H](O[C@@H]8OC[C@@H](O)[C@H](O)[C@H]8O)[C@H]7O[C@@H]7O[C@@H](C)[C@H](OC(C)=O)[C@@H](OC(C)=O)[C@H]7OC(C)=O)[C@]6(C)C5CC[C@]4(C)[C@@H]3[C@@H]2C)[C@@H](O)[C@H]1OC1OC(C)C(O)C(O)C1O (stereo partly drawn) | 3.31% [at 8.96 µM] |  |
| C/C=C1/NC(=O)C2CSSCCC=CC(CC(=O)NC(C(C)C)C(=O)N2)OC(=O)C(C(C)C)NC1=O (stereo not drawn) |  | 7.43 µM (active) |
| COc1cccc2c1C(=O)c1c(O)c3c(c(O)c1C2=O)C[C@@](O)(C(=O)CO)C[C@H]3O[C@H]1C[C@H](N)[C@@H](O)[C@H](C)O1 |  | 11.8 µM (active) |
| CN(C)C1CCN(C(=O)c2ccc(NC(=O)Nc3ccc(-c4nc(N5CCOCC5)nc(N5CCOCC5)n4)cc3)cc2)CC1 | 4.04% |  |
| COC[C@H](NC(=O)c1cnc(C)s1)C(=O)N[C@@H](COC)C(=O)N[C@@H](Cc1ccccc1)C(=O)[C@@]1(C)CO1 |  | 0.59 µM (active) |
| CCC(C)C(=O)OC1CC(O)C23C4OCC5(C(O)CC2C1(C)C(O)O4)C3C(=O)C(O)C1(C)C(O)(c2ccoc2)CC2OC251 (stereo not drawn) | 3.34% [at 15.2 µM] |  |
| COc1cc2c(NC3CCN(C(C)C)CC3)nc(N3CCCN(C)CC3)nc2cc1OCCCN1CCCC1 | -13.1% |  |
| C=CCNC1=C2CC(C)CC(OC)C(O)C(C)/C=C(\C)C(OC(N)=O)C(OC)/C=C/C=C(\C)C(=O)NC(=CC1=O)C2=O (stereo not drawn) |  | 10.5 µM (active) |
| COc1cc2c(NC3CCN(C(C)C)CC3)nc(N3CCCN(C)CC3)nc2cc1OCCOCCN(C)C | -8.95% |  |
